Results on 40 compounds are retold here after PubChem BioAssay (Tox21).

Inconclusive results are not listed. A number with no mark means an inactive call. Calls of active or inactive are those of the source. Calls come from the whole dose curve; as a rule, active = well fitted cell-killing curve with a large enough effect in the repeat runs; inconclusive = weak or mixed curves; inactive = no such curve, though single readings can be large or run the other way.
% is set by controls: 0 for no effect and ±100 for the full control effect; potency is the fitted concentration of half-maximal effect.

The nature of this experiment: qHTS assay to identify small molecule agonists of the peroxisome proliferator-activated receptor delta (PPARd) signaling pathway - cell viability counter screen (AID 743211). Note: nearly all actives have a fitted effect of over 55% in size. Particulars: PPARd-bla HEK293H viability, CellTiter-Glo luminescence, 17 h; series mostly up to 62.6 µM; activity change, negative = cytotoxicity: at the top concentration. An excerpt: U.S. Tox21 Program National Center for Advancing Translational Sciences [NCATS] NIH Chemical Genomics Center [NCGC] U.S. Environmental Protection Agency [EPA] National Institutes of Environmental Health Sciences [NIEHS] National Toxicology Program [NTP] U.S. Food and Drug Administration [FDA] Tox21 Assay Overview: The peroxisome proliferator-activated receptors (PPARs) are lipid-activated transcription factors of the nuclear receptor superfamily with three distinct subtypes namely PPAR alpha, PPAR delta (PPARd) and PPAR gamma. All these subtypes heterodimerizes with Retinoid X receptor (RXR) and have different physiological functions. […] To identify the compounds that activate PPAR-delta signaling, GeneBLAzer PPAR delta UAS-bla HEK293H cell line (Invitrogen, Carlsbad, CA, USA) containing a beta-lactamase reporter gene under the control of an Upstream Activator Sequence (UAS) was used to screen the Tox21 compound library. The cytotoxicity of the Tox21 compound library against the PPARd-bla cell line was tested in parallel by measuring the cell viability using CellTiter-Glo assay (Promega, Madison, WI) in the same wells.
Tox21 Assay Protocol Summary: PPARd-bla cells were dispensed at 3000 cells/6uL/well in 1536-well black wall/clear bottom plates using a Multidrop Combi (Thermo Fisher Scientific, Waltham, MA) dispenser. After the assay plates were incubated at 37 C and 5% CO2 for 5 h, 23 nL of compounds dissolved in DMSO, positive controls or DMSO only was transferred to the assay plate by a Pintool station (Kalypsys, San Diego, CA). The assay plates were incubated at 37C for 17 h. After 1 uL of LiveBLAzerTM B/G FRET substrate was added using a Bioraptr Flying Reagent Dispenser (FRD) workstation (Beckman Coulter, Indianapolis, IN, USA), the plates were incubated at room temperature for 2 h, and fluorescence intensity was measured by an Envision plate reader (PerkinElmer, Shelton, CT). For cell viability readout that measures cytotoxicity, 3 ul/well of CellTiter-Glo reagent was added into the assay plates using a Bioraptr FRD. After 30 min incubation at room temperature, the luminescence intensity in the plates was measured using a ViewLux plate reader (PerkinElmer).
In the case of `CCCCCOC(=O)Nc1nc(=O)n([C@@H]2O[C@H](C)[C@@H](O)[C@H]2O)cc1F`, the “activity change, negative = cytotoxicity” value was -0.514%.

On to `CCC(C)(C)C1CCC(OC)CC1` (stereo not given), for which the “activity change, negative = cytotoxicity” value is 1.74%.

With `C=CCn1c(=O)n([C@@H]2O[C@H](CO)[C@@H](O)[C@H]2O)c2nc(N)[nH]c(=O)c21`, the “activity change, negative = cytotoxicity” value is 3.51%.

Consider `CN(C)C(=O)C(CCN1CCC(O)(c2ccc(Cl)cc2)CC1)(c1ccccc1)c1ccccc1`, for which the Potency was 23.7 µM (active).

As to `CC(=O)c1ccc(C)cc1`, the “activity change, negative = cytotoxicity” value is 1.59%.

On to `NC1CCN(c2cccc(Cl)n2)CC1`, for which the “activity change, negative = cytotoxicity” value is -11.2%.

In the case of `Nc1ccn(C2CO[C@H](CO)O2)c(=O)n1` (stereo not given in full), the “activity change, negative = cytotoxicity” value was 1.25%.

For the compound `CC12CCC(CC1=O)C2(C)C` (stereo not given), the “activity change, negative = cytotoxicity” value was -1.97%.

Consider `COC(=O)[C@H]1[C@H]2C[C@@H]3c4[nH]c5cc(OC)ccc5c4CCN3C[C@H]2C[C@@H](OC(=O)COc2ccc(OC)cc2)[C@@H]1OC`, for which the “activity change, negative = cytotoxicity” value is -23.1%.

With `NC(=O)c1ncn([C@@H]2O[C@H](CO)[C@@H](O)[C@H]2O)c1N`, the “activity change, negative = cytotoxicity” value was 4.11%.

In the case of `OCc1ccccn1`, the “activity change, negative = cytotoxicity” value was 4.56%.

Regarding `Nc1ncnc2c1ncn2Cc1c(F)cccc1Cl`, the “activity change, negative = cytotoxicity” value was -6.87%.

As for `COC(=O)C1=C(C)NC(C)=C(C(=O)OCC(C)=O)C1c1ccccc1[N+](=O)[O-]` (stereo not given), the “activity change, negative = cytotoxicity” value was 0.973%.

`Cn1cnc2c(=O)[nH]c(N)nc21`: the “activity change, negative = cytotoxicity” value was -0.789%.

Consider `NC(N)=NS(=O)(=O)c1ccc(N)cc1`, for which the “activity change, negative = cytotoxicity” value is 15.8%.

For the compound `FC(F)(F)C(F)(F)C(F)(F)C(F)(F)C(F)(F)C(F)(F)C(F)(F)C(F)(F)C(F)(F)C(F)(F)F`, the activity change, negative = cytotoxicity was 5.8% [at 5.95 µM].

On to `CCCCCCOC(=O)c1ccccc1O`, for which the “activity change, negative = cytotoxicity” value was -13.4%.

On to `Cc1ncc(CSSCc2cnc(C)c(O)c2CO)c(CO)c1O`, for which the “activity change, negative = cytotoxicity” value was 13.2%.

`CC(C)(C)C(=O)/C=C/c1ccc(Cl)cc1`: the “activity change, negative = cytotoxicity” value was -5.74%.

On to `CCCCCCCCCCCCI`, for which the “activity change, negative = cytotoxicity” value was -14.4% [at 81.1 µM].

Turning to `CC1CCN(CCCC(=O)c2ccc(F)cc2)CC1`, the “activity change, negative = cytotoxicity” value was 0.607%.

`O=C1OC(=O)c2cc([N+](=O)[O-])ccc21`: the “activity change, negative = cytotoxicity” value was -1.96%.

In the case of `CC/C=C\CCCCO`, the “activity change, negative = cytotoxicity” value was 26.6%.

Take `CC1=CC(C)C(C=O)C(C)C1` (stereo not given): the “activity change, negative = cytotoxicity” value is -0.419%.

For `N#CCc1ccccc1[N+](=O)[O-]`, the “activity change, negative = cytotoxicity” value is 3.75%.

For the compound `CC1(C)SC(C)(C)SC(C)(C)S1`, the “activity change, negative = cytotoxicity” value was 4.01%.

Take `CC(C)(C)OC(=O)N1C[C@@H](F)C[C@H]1C(=O)O`: the “activity change, negative = cytotoxicity” value was 2.78% [at 81.1 µM].

As to `COC(C(=O)O)c1ccccc1` (stereo not given), the “activity change, negative = cytotoxicity” value is 4.93%.

With `Nc1nc(F)nc2c1ncn2[C@@H]1O[C@H](CO)[C@@H](O)[C@@H]1O`, the “activity change, negative = cytotoxicity” value is 6%.

In the case of `Nc1[nH]c(=O)ncc1F`, the “activity change, negative = cytotoxicity” value was 2.47%.

Turning to `NS(=O)(=O)c1cc2c(cc1Cl)NC(CSCc1ccccc1)=NS2(=O)=O`, the “activity change, negative = cytotoxicity” value was 13.1%.

Regarding `CC(=O)CCc1ccc(O)cc1`, the “activity change, negative = cytotoxicity” value is -0.843%.

Turning to `OCC(CO)(CO)COCC(CO)(CO)CO`, the “activity change, negative = cytotoxicity” value was 1.29%.

On to `CC(=O)N[C@@H](CCC(N)=O)C(=O)O`, for which the “activity change, negative = cytotoxicity” value was 10.7%.

Turning to `O=c1[nH]c(=O)n([C@H]2O[C@H](CO)[C@@H](O)[C@@H]2O)cc1/C=C\Br`, the “activity change, negative = cytotoxicity” value is 0.833%.

In the case of `CC(C)CCCC(C)NCCC(C)C` (stereo not given), the “activity change, negative = cytotoxicity” value is -19.1%.

Regarding `CCCCN(CCO)CCO`, the “activity change, negative = cytotoxicity” value is -0.311%.

For the compound `COCc1ccc(COC)cc1`, the “activity change, negative = cytotoxicity” value was 0.405%.

On to `c1ccc2cnncc2c1`, for which the “activity change, negative = cytotoxicity” value is -21.2%.

As to `CCCCCCCCCCCCCCCCCC(=O)OCCCCCCCCCCCCCC(C)C`, the “activity change, negative = cytotoxicity” value was 9.21%.
